According to PubChem BioAssay (NCATS):
Results filed as inconclusive are left out. A number with no mark means an inactive call. Calls of active or inactive are those of the source. Calls follow the shape of the dose curve; as a rule, active = well fitted inhibition curve with a large enough effect in the signal ratio, with a control signal flat (not every such curve was filed as active); inconclusive = small, poorly fitted or top-dose-only effect, or effect the other way, or a change in a side signal; inactive = flat fitted curve, though single readings scatter; the % refers to the signal ratio.

These compounds were tested against Glucocorticoid receptor (Homo sapiens) (UniProt P04150) (assay: qHTS assay for small molecule antagonists of glucocorticoid receptor signaling (AID 588533)). Details: HeLa MMTV-bla, GRE beta-lactamase ratio, antagonist mode, 18 h; series mostly up to 76.8 µM; activity change, negative = inhibition: at the top concentration.
Glucocorticoid receptor (Homo sapiens), sequence (P04150 whole entry, looked up): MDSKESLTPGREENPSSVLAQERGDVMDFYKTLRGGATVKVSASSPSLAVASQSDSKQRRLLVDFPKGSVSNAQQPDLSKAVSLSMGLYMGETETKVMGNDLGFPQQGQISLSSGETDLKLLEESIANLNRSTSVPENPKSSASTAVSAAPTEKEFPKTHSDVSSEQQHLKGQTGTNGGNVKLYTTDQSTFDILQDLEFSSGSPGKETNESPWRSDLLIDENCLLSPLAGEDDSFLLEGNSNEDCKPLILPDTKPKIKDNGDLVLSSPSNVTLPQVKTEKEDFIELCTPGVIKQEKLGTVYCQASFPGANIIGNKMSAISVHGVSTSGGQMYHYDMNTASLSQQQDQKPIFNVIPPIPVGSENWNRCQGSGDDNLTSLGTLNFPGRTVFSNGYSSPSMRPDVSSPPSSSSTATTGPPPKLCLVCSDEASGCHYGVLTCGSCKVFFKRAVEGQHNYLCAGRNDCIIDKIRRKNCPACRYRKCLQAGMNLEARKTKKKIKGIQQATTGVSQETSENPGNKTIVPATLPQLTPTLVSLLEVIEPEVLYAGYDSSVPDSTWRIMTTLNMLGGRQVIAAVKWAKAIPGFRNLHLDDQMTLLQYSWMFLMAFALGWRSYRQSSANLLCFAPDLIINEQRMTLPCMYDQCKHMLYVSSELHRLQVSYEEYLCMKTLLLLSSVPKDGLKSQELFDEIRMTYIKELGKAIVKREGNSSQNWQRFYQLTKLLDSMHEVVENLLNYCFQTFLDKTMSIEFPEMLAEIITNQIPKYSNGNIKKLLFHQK
Text: NIH Chemical Genomics Center [NCGC] U.S. Environmental Protection Agency [EPA] National Institutes of Environmental Health Sciences [NIEHS] National Toxicology Program [NTP] NCGC Assay Overview The Glucocorticoid receptor (GR), a nuclear receptor subfamily member and its natural ligands includes […] etc. The GR is a validated drug target for inflammation. GR ligands such as dexamethasone are clinically available as anti-inflammatory drugs. Glucocorticoids implicate a role in carbohydrate, protein and lipid metabolisms and programmed cell death. They are also a component of many chemotherapy regimens for the treatment of leukemias, lymphomas, and myelomas because of their role in the induction of apoptosis.
NCGC Assay Protocol Summary Using a beta-lactamase reporter-gene under control of glucocorticoid response element (GRE), a cell-based assay [CellSensor MMTV-bla HeLa cell line assay developed by Invitrogen] was used to measure GR ligands signaling. CellSensor MMTV-bla HeLa cells were used with assay medium containing 1% charcoal/dextran treated FBS, 0.1 mM NEAA, 1 mM sodium pyruvate and 25mM HEPES. The assay was performed in clear bottom black Greiner 1536-well plates. Library compounds were measured for their ability to inhibit the reporter gene activity. Compounds were screened in a titration series in 1536-well format. […] Data was normalized relative to Dexamethasone control (2 nM, 100%), and DMSO only wells (basal, 0%). Concentration-response titration points for each compound were fitted to the Hill equation yielding concentrations of half-maximal inhibition (IC50) and maximal response (efficacy) values. qHTS protocol for GR beta-lactamase assay in antagonist mode [Step] [Parameter] [Value] [Description] 1. Reagent; 5 uL; 1500 cells/well 2. Incubation; 37 C for 3-5 hrs 3. Compounds; 23 nL; 0.59 nM to 92 uM 4. […] Agonist (Stimulator); 1uL; Dexamethasone at 2 nM (final) concentration 6. Incubation; 37 C for 18 hrs 7. Detection reagent; 1 uL of CCF4-dye 8. Incubation; RT for 2 hrs 9. Detection; Fluorescence; Envision plate reader
% is scaled to controls: 0 for no effect and ±100 for the full control effect.

Compound | activity change, negative = inhibition | outcome
NC(=O)/N=N/C(N)=O | -22% | –
CCCCCCCCCCCCOCC1CO1 (stereo not given) | 20.2% | –
C=C(C)C1CC=C(C)C(OC(C)=O)C1 (stereo not given) | -5.97% | –
CCC1CO1 (stereo not given) | -10.9% | –
NC(=O)CCCCC(N)=O | -5.01% | –
O=C(O)c1ccc(Cl)cc1Cl | 6.67% | –
CC(C)c1ccccc1 | -7.7% | –
CC(C)(C)c1ccc(OCC2CO2)cc1 (stereo not given) | 22.6% | –
CC(C)CO | 5.01% | –
Cc1cc([N+](=O)[O-])ccc1N | 9.55% | –
Cc1cc(C)cc(N)c1 | 6% | –
CCCCCCCCC | 5.99% | –
Nc1cc(S(=O)(=O)O)ccc1O | 13% | –
Oc1cccc(Nc2ccccc2)c1 | -6.1% | –
O=C(O)c1ccccc1C(=O)O | 0.932% | –
Cc1ccc2oc(=O)ccc2c1 | – | inactive
CC(C)(C)OC=O | -0.203% | –
ON=C1CCCCC1 | -24.4% | –
O=[N+]([O-])c1ccc(NCCO)c(OCCO)c1 | -11.2% | –
O=C1OC(=O)c2c(Br)c(Br)c(Br)c(Br)c21 | -9.09% | –

Compound | activity change, negative = inhibition | outcome
O=C(O)c1ccc(CO)o1 | 5.52% | –
C1CCC2OC2C1 (stereo not given) | -4.73% | –
COc1ccc(OC)cc1 | -2.15% | –
CCCCC=O | 19.2% | –
CC(=O)c1cc(C)oc1C | 10.8% | –
CSc1ccc(C=O)cc1 | 0.834% | –
Fc1ccccc1 | -8.62% | –
O=C(O)c1ccc(C(=O)O)cc1 | – | inactive
CC(=O)Nc1ccc(C)cc1 | -2.64% | –
O=C1CCC(=O)O1 | 21.6% | –
CCC(C)=O | 22.9% | –
c1ccc2n[nH]nc2c1 | 11.3% | –
Cc1ccc(Cl)cc1N | -3.96% | –
CCOc1ccccc1N | -1.14% | –
O=C(O)/C=C/C(=O)O | -10.2% | –
O=[N+]([O-])c1ccccc1CCO | 6.7% | –
CCCCOCCOCCSC#N | 7.21% | –
NC(=S)NNC(N)=S | – | inactive
CCCCCCCCC/C=C/CC1CC(=O)OC1=O (stereo not given) | -27% | –
COc1ccc(N=[N+]([O-])c2ccc(OC)cc2)cc1 | 29.5% | –
